From PubChem BioAssay (NCATS) come the findings set out here.

Each structure is given as a SMILES string. A number with no mark means an inactive call. For some assays here: Results with a measured potency or affinity are listed apart. Activity calls are given as the source filed them. The rule behind the calls is not given here.

The conditions of assay [1]: Ebola virus entry assay, green fluorescence channel.
The conditions of assay [2]: Ebola virus entry assay, blue channel fluorescence.
The conditions of assay [3]: Ebola virus entry assay, ratio channel.
For assay [4] the following is noted: Ebola virus entry assay, reporter ratio channel; Channel type: primary.
Throughout, for efficacy: 0% is about no effect.

As to `Nc1ccc2cc3ccc(N)cc3nc2c1`, the efficacy in assay [1] was 154%. Further, the concentration at half-maximal activity (AC50) in assay [2], in assay [3] and in assay [4] was 39.8 µM (active) each time.

Consider `CCCCCCCCCCCC[N+](C)(C)Cc1ccccc1`, for which the efficacy in assay [1] was -253%. For the same molecule, the figures for the concentration at half-maximal activity (AC50) in assay [2], in assay [3] and in assay [4] were 22.4 µM (active), 2.51 µM (active) and 2.51 µM (active), respectively.

Turning to `CCN1CCCC(OC(=O)C(c2ccccc2)c2ccccc2)C1` (stereo not drawn), the efficacy in assay [1] is 26.3%. For the same molecule, the AC50 was 25.1 µM (active) in assay [2], 20 µM (active) in assay [3] and 20 µM (active) in assay [4].

As to `COc1ccc(CCN2CCC(Nc3nc4ccccc4n3Cc3ccc(F)cc3)CC2)cc1`, in assay [1], the efficacy was -220%. Besides, the AC50 in assay [2] is 5.01 µM (active); in assay [3] it was 2.82 µM (active); in assay [4], 2.82 µM (active).

With `CC(=O)SC[C@@H](Cc1ccccc1)C(=O)NCC(=O)OCc1ccccc1`, in assay [1], the efficacy is 58%. For the same molecule, the concentration at half-maximal activity (AC50) in assay [2], in assay [3] and in assay [4] was 28.2 µM (active) each time.

For the molecule `CCC(C(=O)OCCOCCN(CC)CC)c1ccccc1` (stereo not drawn), the efficacy in assay [1] is 61.4%. For the same molecule, the AC50 is 28.2 µM (active) in assay [2], 22.4 µM (active) in assay [3] and 22.4 µM (active) in assay [4].

Take `COC1=C(OC)C(=O)C(CCCCCCCCCCO)=C(C)C1=O`: in assay [1], the efficacy was 52%. Besides, the call in assay [2], in assay [3] and in assay [4] was inactive.

For the molecule `COc1ccc2cc1Oc1ccc(cc1)C[C@H]1c3c(cc4c(c3Oc3cc5c(cc3OC)CCN(C)[C@@H]5C2)OCO4)CCN1C`, the efficacy in assay [1] is 73.2%. For the same molecule, the concentration at half-maximal activity (AC50) in assay [2], in assay [3] and in assay [4] was 1.12 µM (active) each time.

Regarding `CCN(CC)CCOC(=O)C(c1ccccc1)c1ccccc1`, in assay [1], the efficacy is 39%. For the same molecule, the AC50 is 20 µM (active) in assay [2] and 39.8 µM (active) in assay [4]. Besides, the result in assay [3] was inactive.

Take `CN1CCCN=C1COC(=O)C(O)(c1ccccc1)C1CCCCC1` (stereo not drawn): in assay [1], the efficacy is 75.7%. For the same molecule, the AC50 in assay [2], in assay [3] and in assay [4] was 12.6 µM (active) each time.

`c1ccc(C(O[C@H]2CCCN(CCc3ccc4c(c3)OCO4)C2)c2ccccc2)cc1`: the efficacy in assay [1] was 57.8%. The AC50 is 28.2 µM (active) in assay [2], 25.1 µM (active) in assay [3] and 25.1 µM (active) in assay [4].

In the case of `COC(=O)C1=C(C)NC(C)=C(C(=O)OCCN2CCN(C(c3ccccc3)c3ccccc3)CC2)C1c1cccc([N+](=O)[O-])c1` (stereo not drawn), in assay [1], the efficacy is 60.1%. The half-maximal activity concentration (AC50) was 15.8 µM (active) in assay [2], 10 µM (active) in assay [3] and 10 µM (active) in assay [4].

As for `CCCCN(CCCC)CCC(O)c1cc2c(Cl)cc(Cl)cc2c2cc(C(F)(F)F)ccc12` (stereo not drawn), the efficacy in assay [1] was 131%. Moreover, the AC50 was 7.94 µM (active) in assay [2], 4.47 µM (active) in assay [3] and 4.47 µM (active) in assay [4].

For `CCN(CC)CCCC(C)Nc1c2ccc(Cl)cc2nc2ccc(OC)cc12` (stereo not drawn), in assay [1], the efficacy is 40.6%. Also, the AC50 in assay [2], in assay [3] and in assay [4] was 25.1 µM (active) in each case.

Consider `Oc1ccc(CCNCCCCCCNCCc2ccccc2)cc1O`, for which, in assay [1], the efficacy is 30.5%. For the same molecule, the values for the AC50 in assay [2], in assay [3] and in assay [4] were 1.12 µM (active), 1 µM (active) and 1 µM (active), respectively.

On to `COC(=O)Nc1nc2ccc(S(=O)c3ccccc3)cc2[nH]1` (stereo not drawn), for which the efficacy in assay [1] was 35.9%. For the same molecule, the concentration at half-maximal activity (AC50) in assay [2] is 3.16 µM (active); in assay [3] it was 1.78 µM (active); in assay [4] it was 1.78 µM (active).

For the molecule `C=CCc1ccccc1OCC(O)CNC(C)C` (stereo not drawn), the efficacy in assay [1] was 42.4%. Besides, the half-maximal activity concentration (AC50) in assay [2] is 28.2 µM (active); in assay [3] it was 25.1 µM (active); in assay [4], 25.1 µM (active).

`CCCCCCCCCCCCCCCC[N+](C)(C)Cc1ccccc1`: the efficacy in assay [1] was -178%. In addition, the AC50 in assay [2] was 31.6 µM (active); in assay [3], 22.4 µM (active); in assay [4] it was 22.4 µM (active).

Take `CCCCCCCCCCCCCCNCCO`: the efficacy in assay [1] is 123%. Besides, the figures for the concentration at half-maximal activity (AC50) in assay [2], in assay [3] and in assay [4] were 15.8 µM (active), 12.6 µM (active) and 12.6 µM (active), respectively.

As to `CN(C)[C@@H](CCOc1cccc2ccccc12)c1ccccc1`, the efficacy in assay [1] is -116%. In addition, the concentration at half-maximal activity (AC50) in assay [2] was 7.08 µM (active); in assay [3], 3.16 µM (active); in assay [4], 3.16 µM (active).

With `NCc1ccccc1Sc1ccccc1CO`, the efficacy in assay [1] was 118%. The AC50 in assay [2] is 39.8 µM (active); in assay [3], 20 µM (active); in assay [4], 20 µM (active).

`CCOc1ccccc1O[C@H](c1ccccc1)[C@H]1CNCCO1`: the efficacy in assay [1] is 89.3%. Further, the AC50 in assay [2] is 14.1 µM (active); in assay [3], 15.8 µM (active); in assay [4] it was 15.8 µM (active).

Take `CCc1ccc(C(=O)C(C)CN2CCCCC2)cc1` (stereo not drawn): the efficacy in assay [1] was 36.6%. Besides, the half-maximal activity concentration (AC50) was 39.8 µM (active) in assay [2] and 28.2 µM (active) in assay [4]. Also, the result in assay [3] was inactive.

Consider `O=C(CCC1CCN(Cc2ccccc2)CC1)c1ccc2c(c1)NCCCC2`, for which the efficacy in assay [1] is 114%. The half-maximal activity concentration (AC50) in assay [2], in assay [3] and in assay [4] was 7.08 µM (active) throughout.

On to `C/C(=C(/OCCOc1ccc(Cl)cc1)c1ccc(Cl)cc1Cl)n1ccnc1`, for which the efficacy in assay [1] is 81.6%. Besides, the AC50 in assay [2] and in assay [4] was 39.8 µM (active) each time. Moreover, in assay [3], the result was inactive.

On to `CCCCNc1c(C(=O)OCC)c(C)nc2c1cnn2CC`, for which the efficacy in assay [1] is -35%. Besides, the AC50 in assay [2] was 25.1 µM (active); in assay [3], 22.4 µM (active); in assay [4] it was 22.4 µM (active).

As for `COc1cc(N)c(Cl)cc1C(=O)NC1CCN(Cc2ccccc2)CC1`, in assay [1], the efficacy is 43.1%. Also, the AC50 was 31.6 µM (active) in assay [2] and 39.8 µM (active) in assay [4]. Also, the result in assay [3] was inactive.

As to `O=C(c1cc(O)c(O)c(O)c1)c1ccc(O)c(O)c1O`, the efficacy in assay [1] was 38.9%. For the same molecule, the AC50 in assay [2], in assay [3] and in assay [4] was 1.78 µM (active) in each case.

Consider `CCCN(CCC)C(=O)C(CCC(=O)OCCCN1CCN(CCOC(=O)Cc2c(C)n(C(=O)c3ccc(Cl)cc3)c3ccc(OC)cc23)CC1)NC(=O)c1ccccc1` (stereo not drawn), for which the efficacy in assay [1] is 156%. Also, the half-maximal activity concentration (AC50) is 6.31 µM (active) in assay [2], 5.62 µM (active) in assay [3] and 5.62 µM (active) in assay [4].

With `CN1CCCCC1CCN1c2ccccc2Sc2ccc(S(C)=O)cc21` (stereo not drawn), the efficacy in assay [1] was 68.6%. Also, the concentration at half-maximal activity (AC50) in assay [2] was 7.08 µM (active); in assay [3], 7.94 µM (active); in assay [4], 7.94 µM (active).

Regarding `CCOC(=O)COc1ccc2c(C)c(CCN(CC)CC)c(=O)oc2c1Cl`, in assay [1], the efficacy was 158%. The figures for the AC50 in assay [2], in assay [3] and in assay [4] were 28.2 µM (active), 25.1 µM (active) and 25.1 µM (active), respectively.

As to `CCOC(=O)[C@H](CCc1ccccc1)N[C@H]1CCc2ccccc2N(CC(=O)O)C1=O`, the efficacy in assay [1] is 88%. The AC50 in assay [2], in assay [3] and in assay [4] was 3.98 µM (active) in each case.

What is called AC50 is the concentration at which the activity in the assay is half-maximal.
